NPC1 prom act = activators of NPC1 promoter | Potency, µM (top dose mostly 9.22 µM), for inactives: at the top dose activation, usual class: activators | Huh7 NPC1 promoter luciferase reporter, 24 h | 320,000 tested, 2.4% active | AID 485313; also: % of control where 0% means no effect; nearly all actives have a fitted effect of over 60% in size
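NPC1 promoter–luciferase Huh7 cells; 24 h compound; luminescence.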
Luc counter = counter-screen: inhibitors of Kinase-Glo firefly luciferase; Kinase-Glo luciferase, ATP luminescence, 8 min; Potency, µM (titrated, usually from 38.3 µM), for inactives: at the highest dose activity change, negative = inhibition, usual class: inhibitors; 200,000 tested, 0.28% active; AID 1379; also: % is scaled to controls: 0 for no effect and ±100 for the full control effect; nearly all actives have a fitted effect of over 60% in size
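Luminescence was the read-out, taken after 8-minute incubation at ambient temperature. Luciferase turned over luciferin with 10 uM ATP in imidazole pH 7.2 buffer containing KCl, MgCl2, Tween 20 and BSA.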
ELG1 genotox = induces genotoxicity in HEK293T cells with luciferase-tagged ELG1. Potency, µM (top dose mostly 46 µM), for inactives: at the highest dose activity change, positive = activation, actives largely listed as activators. HEK293T ELG1-luciferase reporter, luminescence, 16 h. AID 504466. 330,000 tested, 1.3% active; also: % of control where 0% means no effect; nearly all actives have a fitted effect of over 60% in size
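Screening used a luciferase reporter fused to human ELG1 in HEK293T cells. Luminescence was read on a CCD plate imager after 16 hr exposure and 30 min ONE-Glo incubation.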
FLuc modulator = firefly luciferase modulation, counter-screen for miR-21 project; P08659; purified FLuc, Km substrates, luminescence inhibition; Potency, µM (highest dose often 57.5 µM), for the others: at the highest dose activity change, negative = inhibition, hits mostly inhibitors; 360,000 tested, 6.9% active;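 also: plate controls were vehicle for no effect and reference inhibitor for full effect; nearly all actives have a fitted effect of over 55% in size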
Target sequence (P08659 whole entry, looked up): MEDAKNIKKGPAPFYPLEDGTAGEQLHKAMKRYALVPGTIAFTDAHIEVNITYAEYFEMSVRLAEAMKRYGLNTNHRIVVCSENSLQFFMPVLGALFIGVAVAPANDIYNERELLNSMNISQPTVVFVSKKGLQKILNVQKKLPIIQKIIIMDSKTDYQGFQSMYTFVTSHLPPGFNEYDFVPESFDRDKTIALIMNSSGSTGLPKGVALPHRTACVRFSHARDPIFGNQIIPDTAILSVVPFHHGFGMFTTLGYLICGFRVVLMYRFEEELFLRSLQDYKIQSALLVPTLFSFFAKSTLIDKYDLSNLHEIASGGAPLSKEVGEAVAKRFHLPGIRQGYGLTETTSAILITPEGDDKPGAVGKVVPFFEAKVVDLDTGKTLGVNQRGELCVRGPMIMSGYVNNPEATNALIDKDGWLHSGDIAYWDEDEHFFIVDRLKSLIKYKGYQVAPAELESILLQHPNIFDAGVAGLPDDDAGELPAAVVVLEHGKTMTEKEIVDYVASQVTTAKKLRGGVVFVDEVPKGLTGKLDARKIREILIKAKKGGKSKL
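Purified P. pyralis luciferase (10nM final) with 10uM D-luciferin and 10uM ATP (Km levels) in 50mM Tris acetate pH 7.5, 10mM Mg acetate, 0.01% Tween-20, 0.05% BSA; qHTS 6-point titration, ~60 µM downward; luminescence read.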
Rab9 prom act = activators of Rab9 promoter. Huh7 Rab9 promoter-luciferase reporter, luminescence, 24 h. Potency, µM (top dose mostly 9.22 µM), for inactives: at the highest dose activation, negative = inhibition, most hits filed as activators. 320,000 tested, 2.8% active. AID 485297; also: % of control where 0% means no effect; nearly all actives have a fitted effect of over 60% in size
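Cell-based reporter: Huh7 stable for Rab9 promoter-driven luciferase, plated in reduced-serum medium with 10% FBS at 1500 cells/well, compound-treated 24 h at 37 °C, luminescence read after 10 min reagent.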
SMN2 splice enh = SMN2 splice variant enhancement; HEK293 SMN2-luciferase splicing reporter, luminescence, 30-36 h; Potency, µM (highest dose often 46.1 µM), for inactives: at the top dose activity change, positive = activation, usual class: activators; 210,000 tested, 2.8% active; also: % of control where 0% means no effect; nearly all actives have a fitted effect of over 55% in size
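qHTS luciferase splicing reporter: luminescence rises when SMN2 exon 7 is included in transfected HEK293 cells. Compound exposure lasted 30-36 h at 37C, with 4.5 mM final sodium butyrate as control, followed by a ONE-Glo read.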
* hit, by the source's call; ? = inconclusive; / = not tested or not shown; [ ] = dose if it differs, or a comment. A selection: hits, their analogues and other compounds. The true share with any hit is near 7.3%. Calls follow the shape of the dose curve; as a rule, active = well fitted curve in the direction sought with a large enough effect; inconclusive = small, poorly fitted or top-dose-only effect, or another doubt; inactive = no such curve, though single readings can be large; an effect the other way counts as inactive or inconclusive. Potency is read from the fitted curve at half-maximal effect.

SMILES	NPC1 prom act	Luc counter	ELG1 genotox	FLuc modulator	Rab9 prom act	SMN2 splice enh
Cc1cc(NC(=O)c2cccs2)cc(-c2nc3cc(Cl)ccc3o2)c1O	/	/	/	-5%	/	-5%
COc1cc(/C=C2\SC(=S)N(CC(=O)O)C2=O)ccc1OS(=O)(=O)c1ccc(C)cc1	6%	/	1%	-16%	-13%	/
O=C(/C=C/c1ccc2c(c1)OCO2)N1CCN(c2n[nH]c(=O)[nH]c2=O)CC1	-4%	/	2%	21µM*	-2%	/
CC(=O)N1N=C(c2ccc(C)cc2)OC1c1ccc(C)cc1 (centres undefined)	?	7%	18µM*	17µM*	?	26%
CCOC(=O)c1[nH]c(C)c(CCC(=O)Nc2ccc(C(C)=O)cc2)c1C	/	/	/	4%	/	/
O=C(CCN1C(=O)/C(=C\c2ccccc2F)SC1=S)Nc1ccc(C(=O)O)c(O)c1	-4%	/	3%	5.4µM*	1%	/
CC(=O)Nc1ccc(/C=N/N2C(C)CCCC2C)cc1 (centres undefined)	11%	5%	7%	1%	16%	-29%
O=C(NCc1ccco1)c1ccc(-c2ccc(Cl)cc2)o1	18%	-6%	3%	15µM*	25%	-10%
O[C@H]1[C@H]2c3cc4c(cc3CN3CCC(=C[C@@H]1O)[C@H]23)OCO4	/	/	/	/	/	-55%
COC(=O)C(=Cc1ccc(-c2ccsc2C(=O)OC)o1)C(=O)OC	7%	/	-3%	11µM*	21%	/
Oc1ccc(-c2cc(-c3ccc(O)cc3)nc(-c3ccccc3)n2)cc1	-3%	/	4%	-14%	-8%	/
COc1ccc(/C=C2\SC(=S)N(CCC(=O)NC3C=CS(=O)(=O)C3)C2=O)cc1 (centres undefined)	2%	/	12%	5.4µM*	-8%	/
Cc1ccc2c(c1)sc1ncc(NC(=O)c3ccc(F)cc3)c(=O)n12	-4%	-1%	5%	-5%	-1%	-13%
COCCCNC(=O)CN1C(=O)c2c(c3ccccc3n2C)C1c1ccc(OC)cc1 (centres undefined)	/	/	/	3%	/	/
CCOC(=O)c1cccc(NC(=O)CCCn2c(C)c3cnn(-c4ccccc4)c(=O)c3c2C)c1	/	/	/	1%	/	-7%
COc1cccc(CNC(=O)c2ccc(CSc3nc4ccncc4n3Cc3cccc(C)c3)cc2)c1	/	/	/	2%	/	-4%
Cc1ccc(CC2CC(=O)N(c3nc4ccccc4s3)C2=O)cc1 (centres undefined)	-1%	0%	0%	27µM*	-9%	/
CCOC(=O)c1c(C)[nH]c(C(=O)OCc2ccccc2F)c1C	1.6µM*	/	1.6µM*	2.7µM*	1.6µM*	/
Cc1ccc2c(CN(C)Cc3cccc(F)c3)cc(=O)oc2c1	?	/	?	11µM*	21%[1.84 µM]	/
CC(=O)Nc1ccc2nc(NC(=O)c3ccc([N+](=O)[O-])s3)sc2c1	22%	/	3%	5.4µM*	?	/
COC(=O)c1ccccc1NC(=O)c1ccc(-c2ccc(Br)cc2)o1	10%	-1%	1.8µM*	-7%	0.79µM*	28%
COc1cccc(CNc2ccc(N3CCCCC3)cc2)c1OC	?	-3%	-1%	?	24%	-5%
O=C(/C=C/c1ccc(Cl)cc1Cl)NC(=S)Nc1ccccn1	1.1µM*	-3%	?	?	0.89µM*	4%
CCOc1ccc(C(=O)N2CCN(Cc3ccccc3)CC2)cc1	-5%	4%	-4%	-5%	5%	-9%
O=C(NCCN1C(=O)C2C3C=CC(C3)C2C1=O)Nc1ccccc1 (centres undefined)	3%	6%	12%	-6%	1%	-13%
SMILES	NPC1 prom act	Luc counter	ELG1 genotox	FLuc modulator	Rab9 prom act	SMN2 splice enh
COc1ccc(-c2cc(-c3ccc(OC)c(OC)c3)n[nH]2)c(O)c1	?	-12%	5.8µM*	5.4µM*	?	22µM*
O=C(c1cnsn1)N1CCC(CO)(Cc2cccc(F)c2)CC1	?	3%	?	13µM*	3.2µM*	/
Cc1cc(N/N=C/c2ccccc2Cl)nc(NCc2ccccc2)n1	-2%	-3%	-7%	7.6µM*	-5%	-31%
CCOC(=O)c1sc(-c2ccc(Br)cc2)cc1N	2.2µM*	-1%	?	4.8µM*	2.8µM*	13µM*
COc1ccccc1OCC(=O)Nc1ccc2c(c1)C(=O)N(CC1CCCO1)C2=O (centres undefined)	-1%	2%	-5%	-5%	-4%	0%
CCn1c(C)nc2cc(C(=O)N/N=C/c3cccc(O)c3O)ccc21	-19%	/	?	8.5µM*	-13%	/
C=CCN1c2ccccc2[C@]23C[C@@H](C(=O)OC)N(S(=O)(=O)c4ccc(Br)cc4)C2=NC(C(=O)OC)=C(C(=O)OC)[C@H]13	/	-2%[7.66 µM]	/	/	/	-1%[9.22 µM]
Cc1ccsc1/C=C1/SC(N2CCOCC2)=NC1=O	21%	?	20%	21µM*	24%	?
Cc1c2cnn(CC(=O)N3CCN(c4ccc(F)cc4)CC3)c(=O)c2c(C)n1Cc1ccccc1F	/	/	/	-19%	/	-2%
CN(Cc1ccco1)c1ccnc(-c2ccoc2)n1	/	1%	/	/	/	-1%
CCN(CC)c1cc(C)c2cc(NC(=O)c3ccccc3Cl)ccc2n1	/	/	/	-20%	/	-11%
CCc1ccc(NC(=O)c2ccccc2NC(=O)C2CCCO2)cc1 (centres undefined)	3.5µM*	-1%	12µM*	17µM*	3.5µM*	13µM*
Cc1nn(C)cc1CNC(=O)Nc1cccc(Cl)c1	?	-3%	28%	?	3.5µM*	?
CCCc1cc(C(=O)Nc2cccc(C(C)=O)c2)no1	3.2µM*	-5%	?	?	?	15%
CC(/C=N/NC(=O)c1ccc2nc(C)[nH]c2c1)=C\c1ccccc1	2%	-7%	-6%	8.5µM*	-1%	17%
CCOCC(=O)Nc1ccc(-c2cn3cccnc3n2)cc1	-1%	-6%	4%	?	3%	13%
Cc1cc2oc(C(=O)N(Cc3ccc(N(C)C)cc3)CC3CCCO3)c(C)c2cc1Cl (centres undefined)	/	/	/	0%	/	1%
CC(C)CCNC(=O)C(=O)Nc1ccccc1	3.5µM*	-8%	?	?	1.6µM*	?
CC(/C=C1\SC(=S)N(CC(=O)N2CCN(c3ccccc3)CC2)C1=O)=C\c1ccccc1	-2%	-2%	-2%	1%	-5%	-1%[1.84 µM]
Cc1ccc(N2C(=O)CS(=O)(=O)CC2=O)cc1	-1%	3%	-1%	-3%	-8%	-3%
NC1(C(=O)NC2(C(=O)O)CCCC2)CCCC1	/	-4%[7.66 µM]	/	/	/	1%[9.22 µM]
C=CCc1ccc(OC(=O)c2ccccc2)c(OC)c1	-4%	0%	2%	6.7µM*	-2%	-5%
CCOC(=O)Nc1nc(-c2ccccc2)c(C)s1	/	-4%[7.66 µM]	/	/	/	-10%[9.22 µM]
COc1cccc(NC(=O)Cn2c(=O)n(Cc3ccc4c(c3)OCO4)c(=O)c3oc4ccccc4c32)c1	/	/	/	-2%	/	/

Bioassay records: PubChem BioAssay, National Center for Advancing Translational Sciences (NCATS)
